Reference: PubChem BioAssay (EPA / NIEHS)
Inconclusive results are not listed. Calls of active or inactive are those of the source. How the source made its calls, unless noted: active means hit-call score of the fitted dose curve at least 0.9, where 1 is the maximum; inconclusive means response in the unintended direction; inactive means score below 0.9.

Experiments:
[1] = molecular target: Oxysterols receptor LXR-alpha (Homo sapiens) (UniProt Q13133); assay: ATG_LXRa_TRANS: Attagene TRANS-FACTORIAL HepG2 Assay for human Liver X Receptor alpha (LXRa) (AID 2282980); details: HepG2 Attagene TRANS reporter, LXRa transactivation
Chain of Oxysterols receptor LXR-alpha (Homo sapiens) (Q13133 whole entry, looked up, the tested form may be a part): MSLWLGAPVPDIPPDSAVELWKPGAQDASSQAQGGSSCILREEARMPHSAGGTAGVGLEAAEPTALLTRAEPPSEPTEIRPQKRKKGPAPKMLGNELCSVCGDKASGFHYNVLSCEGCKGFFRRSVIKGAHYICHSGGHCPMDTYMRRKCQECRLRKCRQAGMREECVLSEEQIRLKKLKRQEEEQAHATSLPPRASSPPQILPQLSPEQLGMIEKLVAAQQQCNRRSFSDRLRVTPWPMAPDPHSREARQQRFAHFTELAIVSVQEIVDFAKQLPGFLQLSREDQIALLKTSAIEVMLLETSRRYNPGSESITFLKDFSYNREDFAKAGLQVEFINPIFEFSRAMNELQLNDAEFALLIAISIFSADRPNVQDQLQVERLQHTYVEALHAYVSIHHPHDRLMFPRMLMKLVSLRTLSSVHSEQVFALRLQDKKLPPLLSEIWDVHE
Summary of the method: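 HepG2 cells transiently transfected with GAL4-UAS reporter units for chimeric NR-Gal4 proteins, exposed to chemicals for 24 h. Reporter mRNA quantified by RT-PCR and capillary electrophoresis; gain of signal fitted relative to DMSO.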

[2] = ATG_M_06_TRANS: Attagene TRANS-FACTORIAL HepG2 Assay for M06 Transcription Factor (Internal Marker) (AID 2282983); details: HepG2 Attagene TRANS M06 internal marker reporter;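 on AC50: potency for rise in reporter mRNA above DMSO baseline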
Summary of the method: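 mRNA levels of a reporter transcript, quantified as FAM fluorescence on capillary electrophoresis, served as readout. HepG2 cells expressing exogenous GAL4-chimera reporter constructs were exposed for 24 h. Gain of signal over DMSO was evaluated.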

[3] = ATG_M_32_TRANS: Attagene TRANS-FACTORIAL HepG2 Assay for M32 Transcription Factor (Internal Marker) (AID 2282984); details: HepG2 Attagene TRANS M32 internal marker reporter;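 further: transcript level of a background control reporter unit measured by RT-PCR and capillary electrophoresis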
Summary of the method: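 After 24 h dosing of transfected HepG2 cells, total RNA was reverse-transcribed, reporter sequences PCR-amplified, 6-FAM labelled by primer extension and HpaI-digested before capillary electrophoresis. Signal increase over DMSO was fitted.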

[4] = molecular target: Nuclear respiratory factor 1 (Homo sapiens) (UniProt Q16656); assay: ATG_NRF1_CIS: Attagene CIS-FACTORIAL HepG2 Assay for human Nuclear Respiratory Factor 1 (NRF1) Orphan Gene (AID 2282987; active means hit-call score of the fitted dose curve at least 0.9, where 1 is the maximum; inactive means score below 0.9); details: HepG2 NRF1 cis-element reporter, Attagene multiplex; actives raise or lower the signal
Chain of Nuclear respiratory factor 1 (Homo sapiens) (Q16656 whole entry, looked up): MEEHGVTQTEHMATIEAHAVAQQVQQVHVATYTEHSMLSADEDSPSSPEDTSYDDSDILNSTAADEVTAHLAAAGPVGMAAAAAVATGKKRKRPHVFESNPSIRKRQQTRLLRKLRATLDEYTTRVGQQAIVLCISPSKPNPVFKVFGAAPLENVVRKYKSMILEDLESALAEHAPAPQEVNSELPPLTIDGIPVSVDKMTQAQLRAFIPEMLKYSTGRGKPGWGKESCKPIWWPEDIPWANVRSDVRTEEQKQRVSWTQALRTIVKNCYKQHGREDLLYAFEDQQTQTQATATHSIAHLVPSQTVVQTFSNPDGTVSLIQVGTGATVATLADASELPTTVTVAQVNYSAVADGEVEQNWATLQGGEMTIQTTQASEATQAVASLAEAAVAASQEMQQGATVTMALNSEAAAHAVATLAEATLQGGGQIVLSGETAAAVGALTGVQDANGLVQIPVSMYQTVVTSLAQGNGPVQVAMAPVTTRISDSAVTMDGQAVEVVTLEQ
Summary of the method: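 HepG2 cells transiently transfected with multiple reporter transcription units under cis-regulatory promoter control, so endogenous transcription-factor activity is read. After 24 h compound exposure, reporter mRNA quantified by RT-PCR, fluorescent labelling, HpaI digestion and capillary electrophoresis; bidirectional fitting versus DMSO.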

[5] = molecular target: Nuclear receptor subfamily 4 group A member 2 (Homo sapiens) (UniProt P43354); assay: ATG_NURR1_TRANS: Attagene TRANS-FACTORIAL HepG2 Assay for human Nuclear Receptor Related Protein 1 (NURR1) (AID 2282985); details: HepG2 Attagene TRANS reporter, mRNA readout
Chain of Nuclear receptor subfamily 4 group A member 2 (Homo sapiens) (P43354 whole entry, looked up, the tested form may be a part): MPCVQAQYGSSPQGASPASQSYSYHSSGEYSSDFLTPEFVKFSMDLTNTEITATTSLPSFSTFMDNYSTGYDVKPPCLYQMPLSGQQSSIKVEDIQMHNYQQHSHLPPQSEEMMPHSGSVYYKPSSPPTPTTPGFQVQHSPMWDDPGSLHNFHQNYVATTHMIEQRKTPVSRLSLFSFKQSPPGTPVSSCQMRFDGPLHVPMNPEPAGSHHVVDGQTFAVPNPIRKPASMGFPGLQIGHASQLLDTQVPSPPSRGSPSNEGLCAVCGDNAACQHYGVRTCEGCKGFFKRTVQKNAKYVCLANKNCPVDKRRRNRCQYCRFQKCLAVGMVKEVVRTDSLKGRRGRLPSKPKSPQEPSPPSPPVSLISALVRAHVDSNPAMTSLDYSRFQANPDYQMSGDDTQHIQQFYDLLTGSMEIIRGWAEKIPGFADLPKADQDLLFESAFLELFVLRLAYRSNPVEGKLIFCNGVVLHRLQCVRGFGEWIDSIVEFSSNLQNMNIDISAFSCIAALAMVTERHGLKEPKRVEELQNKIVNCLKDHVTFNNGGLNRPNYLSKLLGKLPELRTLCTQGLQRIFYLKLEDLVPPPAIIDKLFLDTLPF
Summary of the method: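 Chimeric NR-Gal4 fusion activity measured in HepG2 after 24 h treatment. Reporter transcripts detected by RT-PCR and capillary electrophoresis fluorescence; positive-direction curve fitting against DMSO.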

[6] = molecular target: Transcriptional activator Myb (Homo sapiens) (UniProt P10242); assay: ATG_Myb_CIS: Attagene CIS-FACTORIAL HepG2 Assay for human Myeloblastosis (Myb) Proto-Oncogene Transcription Factor (AID 2282986; active means hit-call score of the fitted dose curve at least 0.9, where 1 is the maximum; inactive means score below 0.9); details: HepG2 Attagene CIS-FACTORIAL Myb reporter transcription; actives raise or lower the signal
Chain of Transcriptional activator Myb (Homo sapiens) (P10242 whole entry, looked up): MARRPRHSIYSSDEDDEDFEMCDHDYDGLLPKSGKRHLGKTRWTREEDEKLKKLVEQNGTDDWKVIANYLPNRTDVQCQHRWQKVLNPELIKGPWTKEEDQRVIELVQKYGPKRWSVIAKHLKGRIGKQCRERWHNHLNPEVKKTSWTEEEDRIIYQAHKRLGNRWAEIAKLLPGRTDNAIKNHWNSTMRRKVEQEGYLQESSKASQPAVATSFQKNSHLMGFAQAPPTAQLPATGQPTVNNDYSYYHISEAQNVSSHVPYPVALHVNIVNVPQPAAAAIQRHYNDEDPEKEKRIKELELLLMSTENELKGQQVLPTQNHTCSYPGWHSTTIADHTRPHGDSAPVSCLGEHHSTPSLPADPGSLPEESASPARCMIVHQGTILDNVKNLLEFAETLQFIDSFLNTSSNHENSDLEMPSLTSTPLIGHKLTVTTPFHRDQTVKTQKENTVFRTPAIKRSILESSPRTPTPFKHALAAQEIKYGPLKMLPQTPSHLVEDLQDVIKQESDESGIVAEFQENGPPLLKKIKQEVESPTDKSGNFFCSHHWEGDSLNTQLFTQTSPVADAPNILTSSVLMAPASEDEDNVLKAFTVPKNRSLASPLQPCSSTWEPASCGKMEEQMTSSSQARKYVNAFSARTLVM
Summary of the method: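 HepG2 cells were transiently transfected with cis-regulated multiple reporter transcription units reflecting endogenous Myb activity, then exposed to compound for 24 hours. Reporter mRNA was measured by RT-PCR with capillary electrophoresis; bidirectional fitting versus DMSO baseline.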

[7] = molecular target: Oxysterols receptor LXR-beta (Homo sapiens) (UniProt P55055); assay: ATG_LXRb_TRANS: Attagene TRANS-FACTORIAL HepG2 Assay for human Liver X Receptor beta (LXRb) (AID 2282981); details: HepG2 Attagene TRANS GAL4-LXRb reporter, mRNA
Chain of Oxysterols receptor LXR-beta (Homo sapiens) (P55055 whole entry, looked up, the tested form may be a part): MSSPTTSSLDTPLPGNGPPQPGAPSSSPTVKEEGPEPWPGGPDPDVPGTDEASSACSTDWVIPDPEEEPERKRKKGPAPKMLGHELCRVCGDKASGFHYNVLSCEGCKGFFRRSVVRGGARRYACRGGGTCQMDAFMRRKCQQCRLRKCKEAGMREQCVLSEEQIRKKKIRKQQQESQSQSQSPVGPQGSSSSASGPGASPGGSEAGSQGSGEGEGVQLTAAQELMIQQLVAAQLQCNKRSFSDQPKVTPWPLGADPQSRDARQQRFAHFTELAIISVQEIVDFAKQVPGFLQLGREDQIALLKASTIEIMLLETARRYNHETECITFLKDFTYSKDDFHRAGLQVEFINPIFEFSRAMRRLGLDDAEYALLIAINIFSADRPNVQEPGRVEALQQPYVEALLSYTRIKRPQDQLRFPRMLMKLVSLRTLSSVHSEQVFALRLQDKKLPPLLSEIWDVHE
Summary of the method: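 Measures induction of a Gal4-driven reporter transcript in HepG2 cells expressing an exogenous LXRb-Gal4 fusion. Cells are exposed to compound for 24 h before RNA isolation and RT-PCR with capillary electrophoresis detection.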

[8] = molecular target: Hepatocyte nuclear factor 4-alpha (Homo sapiens) (UniProt P41235); assay: ATG_HNF4a_TRANS: Attagene TRANS-FACTORIAL HepG2 Assay for human Hepatocyte Nuclear Factor 4 alpha (HNF4a) (AID 2282982); details: HepG2 HNF4a transactivation reporter, mRNA readout
Chain of Hepatocyte nuclear factor 4-alpha (Homo sapiens) (P41235 whole entry, looked up, the tested form may be a part): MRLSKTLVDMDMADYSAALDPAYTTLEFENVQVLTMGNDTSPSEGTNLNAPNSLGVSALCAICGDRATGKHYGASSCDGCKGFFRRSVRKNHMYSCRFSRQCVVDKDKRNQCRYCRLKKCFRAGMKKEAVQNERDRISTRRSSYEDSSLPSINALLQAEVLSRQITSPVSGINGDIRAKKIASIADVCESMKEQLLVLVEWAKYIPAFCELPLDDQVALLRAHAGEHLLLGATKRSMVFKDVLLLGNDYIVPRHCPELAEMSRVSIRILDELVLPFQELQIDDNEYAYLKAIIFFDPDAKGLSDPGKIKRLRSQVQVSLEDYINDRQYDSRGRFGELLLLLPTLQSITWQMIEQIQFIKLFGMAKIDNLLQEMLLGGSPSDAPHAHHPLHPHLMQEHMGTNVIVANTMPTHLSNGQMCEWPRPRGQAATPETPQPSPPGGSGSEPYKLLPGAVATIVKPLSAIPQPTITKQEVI
Summary of the method: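 In this trans-factorial format, a chimeric HNF4a-GAL4 fusion drives a GAL4-UAS reporter in transfected HepG2 liver cells. After 24 h treatment, reporter mRNA induction is measured by RT-PCR with capillary electrophoresis, relative to DMSO.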

[9] = ATG_M_61_TRANS: Attagene TRANS-FACTORIAL HepG2 Assay for M61 Transcription Factor (Internal Marker) (AID 2282988; active means hit-call score of the fitted dose curve at least 0.9, where 1 is the maximum; inactive means score below 0.9); details: HepG2 Attagene TRANS M61 internal marker reporter
Protocol: ATG_TRANS is a cell-based, multiplexed-readout assay that uses HepG2, a human liver cell line, with measurements taken at 24 hours after chemical dosing in a 24-well plate.ATG_M_61_TRANS is one of 30 assay component(s) measured or calculated from the ATG_TRANS assay. It is designed to make measurements of mRNA induction, a form of inducible reporter, as detected with fluorescence intensity signals by Reverse transcription polymerase chain reaction (RT-PCR) and Capillary electrophoresis technology.Data from the assay component ATG_M_61_TRANS was analyzed into 1 assay endpoint. This assay endpoint, ATG_M_61_TRANS, was analyzed in the positive analysis fitting direction relative to DMSO as the negative control and baseline of activity. […] Furthermore, this assay endpoint can be referred to as a secondary readout, because this assay has produced multiple assay endpoints where this one serves a background control function. […]
Human liver HepG2 cells are transiently transfected with multiple reporter transcription units (MRTUs) in 6-well plates using FuGene 6 reagent (Roche; 3 ml FuGene/1 mg DNA). […] A major difference between the CIS and TRANS system is that in CIS activities of endogenous TFs are measured, whereas the TRANS assay evaluates changes in activities of exogenous, chimeric NR-Gal4 proteins. […]

Measured: AC50

CCCCOCCOC(C)=O
inactive: [1] | [2] | [3] | [4]

CCCCCCCCCl
inactive: [1] | [2] | [5] | [6]

COc1ccc(C=O)cc1OC
inactive: [7] | [8] | [2] | [3] | [6]

CC(C#N)CCC#N (stereo not drawn)
inactive: [7] | [2]

CC1CN1P(=O)(N1CC1C)N1CC1C (stereo not drawn)
inactive: [1] | [8] | [2]

N#CCc1ccc(Cl)cc1
inactive: [1] | [2] | [6] | [4]

C(=NC1CCCCC1)=NC1CCCCC1
inactive: [1] | [8] | [2] | [6] | [4]

ClCC(Cl)CCl
not listed: [7] | [8] | [9]
inactive: all other assays above

Nc1ccc(-c2ccc(N)c(Cl)c2)cc1Cl
not listed: [1] | [9]
inactive: all other assays above

COc1ccc(C=O)cc1
inactive: [1] | [8] | [2] | [6] | [4]

CCOP(=S)(OCC)Oc1ccc(S(C)=O)cc1 (stereo not drawn)
inactive: [1] | [7] | [4]

COC(=O)Cc1ccccc1
inactive: [1] | [2] | [3] | [6] | [4]

COc1ccc(OC)c(C=O)c1
inactive: [1] | [8] | [3] | [6]

NC(=O)O
inactive: [1] | [7] | [3] | [6] | [4]

CC1(C)Cc2cccc(O)c2O1
inactive: [1] | [2] | [6] | [4]

BrCCBr
inactive: [1] | [7] | [5] | [6] | [4]

CN(CCCC(=O)c1cccnc1)N=O
inactive: [1] | [2] | [3] | [4]

CCC[CH2][Sn]([CH2]CCC)([CH2]CCC)[O]C(=O)c1ccccc1
active: [8] 638 nM | [2] 703 nM
not listed: [1] | [5]
inactive: all other assays above

c1ccc(N=NNc2ccccc2)cc1
inactive: [1] | [2] | [4]

CC(=O)c1cc(C(C)(C)C)cc2c1CCC2(C)C
inactive: [1] | [7] | [3] | [6]
active: [5] 27300 nM

C1CCC(NC2CCCCC2)CC1
inactive: [1] | [3] | [6] | [4]

C=CCc1ccc(OC)cc1
inactive: [1] | [2] | [3] | [5] | [6]

CCSC(C)CC1CC(=O)C(C(CC)=NOC/C=C/Cl)=C(O)C1 (stereo not drawn)
not listed: [7] | [8] | [9]
inactive: all other assays above

CC(C)CCCCCCOC(=O)c1ccccc1C(=O)OCCCCCCC(C)C
inactive: [1] | [6]

C=CC#N
inactive: [1] | [3] | [5] | [6]

CC(=O)C=C(C)C
not listed: [1] | [8] | [9]
inactive: all other assays above

C[C@H]1CCCC(=O)CCC/C=C/c2cc(O)cc(O)c2C(=O)O1
inactive: [1] | [8] | [2] | [6]

COC(=O)c1sccc1S(=O)(=O)NC(=O)Nc1nc(C)nc(OC)n1
inactive: [1] | [7] | [4]

Cc1cc(=O)[nH]o1
inactive: [7] | [8] | [2] | [3] | [6]

COc1cc(-c2ccc(N)c(OC)c2)ccc1N
inactive: [7] | [8] | [2] | [6] | [4]

N#CCCO
inactive: [1] | [7] | [6] | [4]

O=C1C(Cl)=C(Cl)C(=O)c2ccccc21
not listed: [7] | [8] | [9]
inactive: all other assays above

OCc1ccco1
inactive: [1] | [8] | [2] | [4]

CC(=[OH+])/C=C(/C)[O-].CC(=[OH+])/C=C(/C)[O-].CC(=[OH+])/C=C(/C)[O-].[Al]
inactive: [7] | [8] | [2] | [5] | [4]

Cc1ccccc1C(=O)Nc1cccc(OC(C)C)c1
inactive: [1] | [7] | [3] | [6]

ClCCBr
not listed: [7] | [8] | [9]
inactive: all other assays above
